Records with an inconclusive call do not appear. Values without a mark were called inactive. Calls of active or inactive are those of the source. The call rests on the fitted dose curve; in most records, active means well fitted curve in the direction sought with a large enough effect; inconclusive means small, poorly fitted or top-dose-only effect, or another doubt; inactive means no such curve, though single readings can be large; an effect the other way counts as inactive or inconclusive.
Assay: Cytometric Cell-Based qHTS for Inhibitors of the mTORC1 Signaling Pathway in MEF (Tsc2-/-, p53-/-) Cells (AID 2660);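 further: Tsc2 and p53 null MEFs carrying empty vector with compound for 24 h; percent of cells above a phospho-rpS6 to PI ratio cutoff in each well; plate controls were DMSO for no effect and rapamycin for full effect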
Conditions: mTORC1 pathway cytometry; series mostly up to 38.3 µM; activity change, negative = inhibition: at the top concentration
Method in brief: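 Cells are plated, treated with compound for 24 hrs at 37 degree Celsius, then fixed, blocked and immunostained for phospho-rpS6 Ser235/236. Propidium iodide counterstain follows. Per-well % positive cells is derived from the PI-normalized phospho-S6 signal.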

Row | Structure (SMILES) | activity change, negative = inhibition
1 | C=CC(N)CCC(=O)O (stereo not drawn) | 3.76%
2 | O=C(O)c1cc(=O)c2c(Cl)cc(Cl)cc2[nH]1 | 4.12%
3 | c1ccc(-c2ccccn2)nc1 | -2.41%
4 | CN1CCC[C@H]1c1cccnc1 | 3.06%
5 | O=c1[nH]c2cc([N+](=O)[O-])c([N+](=O)[O-])cc2[nH]c1=O | 11%
6 | Cc1ccc(C(=O)O[C@H](C(=O)O)[C@@H](OC(=O)c2ccc(C)cc2)C(=O)O)cc1 (tested in a mixture with another compound) | 1.15%
7 | Brc1c(Br)c(Br)c2n[nH]nc2c1Br | 2.63%
8 | C[N+](C)(CCCCCC[N+](C)(C)CCCN1C(=O)c2cccc3cccc(c23)C1=O)CCCN1C(=O)c2cccc3cccc(c23)C1=O | -20.4%
9 | CC1(C)CCC=[N+]1[O-] | 2.55%
10 | NCCCCC(=O)O | 0.816%
11 | S=C(S)OC1CC2CC1C1CCCC21 (stereo not drawn) | -1.19%
12 | O=C(O)CC1CCCc2ccccc2C1O (stereo not drawn) | 4.19%
13 | O=C(O)CNC(=O)C(CS)Cc1ccccc1 (stereo not drawn) | -2.42%
14 | NCCCCCCCCCCN | 2.98%
15 | NCCSSCCN | 6.11%
16 | CN1C2CCC1CC(OC(=O)C(O)c1ccccc1)C2 (stereo not drawn) | 0.334%
17 | Cn1c(=O)c2[nH]c(-c3ccccc3)nc2n(C)c1=O | -2.06%
18 | CC1CN(S(=O)(=O)c2cccc3cnccc23)CCN1 (stereo not drawn) | 0.418%
19 | N=C(N)SCCc1ccc(CCSC(=N)N)cc1 | -11%
20 | O=C(O)[C@@H]1C[C@@H](C(=O)O)N1 | 6.54%
21 | CCCCCCCCCCCCCCCC(=O)NCC(COP(=O)([O-])OCC[N+](C)(C)C)OCC (stereo not drawn) | 2.28%
22 | CC(=O)N[C@H](C(=O)O)C(C)(C)SN=O | 2.78%
23 | NC(=O)C(=O)O | 3.91%
24 | O=C(O)c1cc(=O)c2ccccc2[nH]1 | -0.738%
25 | COc1cc(C(O)CO)ccc1OS(=O)(=O)O (stereo not drawn) | -1.81%
26 | CN(C)c1nc(N)c(C(=O)N=C(N)N)nc1Cl | -4.57%
27 | C[C@@H](CN1CCC(Cc2ccccc2)CC1)[C@@H](O)c1ccc(O)cc1 | 0.613%
28 | OCC1O[C@H](O)C(Cl)C(O)C1O (stereo partly drawn) | 3.8%
29 | CC(=O)SCC[N+](C)(C)C | 1.74%
30 | O=C1O/C(=C/Br)CCC1c1cccc2ccccc12 (stereo not drawn) | -23.6%

Assay: High Content Imaging Cell-Based qHTS for Inhibitors of the mTORC1 Signaling Pathway in MEF (Tsc2-/-, p53-/-) Cells (AID 2666);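 further: percent of cells scored positive for phospho-rpS6 Ser235/236 immunostaining by imaging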
Conditions: series mostly up to 38.3 µM
Method in brief: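 MEF Tsc2-/- p53-/- (empty vector), DMEM/10% FBS; cpd 24 h 37 °C; PFA fix, Alexa-488 p-rpS6 S235/236 Ab, Hoechst; imaged; rapamycin-defined inhibition; % positive cells/well.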

Row | Structure (SMILES) | outcome
31 | O=C(O)c1cc(=O)c2c(Cl)cc(Cl)cc2[nH]1 | inactive
32 | c1ccc(-c2ccccn2)nc1 | inactive
33 | CN1CCC[C@H]1c1cccnc1 | inactive
34 | Cc1ccc(C(=O)O[C@H](C(=O)O)[C@@H](OC(=O)c2ccc(C)cc2)C(=O)O)cc1 (tested in a mixture with another compound) | inactive
35 | C[N+](C)(CCCCCC[N+](C)(C)CCCN1C(=O)c2cccc3cccc(c23)C1=O)CCCN1C(=O)c2cccc3cccc(c23)C1=O | inactive
36 | CC1(C)CCC=[N+]1[O-] | inactive
37 | NCCCCC(=O)O | inactive
38 | S=C(S)OC1CC2CC1C1CCCC21 (stereo not drawn) | inactive
39 | O=C(O)CNC(=O)C(CS)Cc1ccccc1 (stereo not drawn) | inactive
40 | NCCCCCCCCCCN | inactive
41 | NCCSSCCN | inactive
42 | Cn1c(=O)c2[nH]c(-c3ccccc3)nc2n(C)c1=O | inactive
43 | CC1CN(S(=O)(=O)c2cccc3cnccc23)CCN1 (stereo not drawn) | inactive
44 | N=C(N)SCCc1ccc(CCSC(=N)N)cc1 | inactive
45 | O=C(O)[C@@H]1C[C@@H](C(=O)O)N1 | inactive
46 | CCCCCCCCCCCCCCCC(=O)NCC(COP(=O)([O-])OCC[N+](C)(C)C)OCC (stereo not drawn) | inactive
47 | CC(=O)N[C@H](C(=O)O)C(C)(C)SN=O | inactive
48 | NC(=O)C(=O)O | inactive
49 | O=C(O)c1cc(=O)c2ccccc2[nH]1 | inactive
50 | COc1cc(C(O)CO)ccc1OS(=O)(=O)O (stereo not drawn) | inactive
51 | CN(C)c1nc(N)c(C(=O)N=C(N)N)nc1Cl | inactive
52 | C[C@@H](CN1CCC(Cc2ccccc2)CC1)[C@@H](O)c1ccc(O)cc1 | inactive
53 | CC(=O)SCC[N+](C)(C)C | inactive
54 | O=C1O/C(=C/Br)CCC1c1cccc2ccccc12 (stereo not drawn) | inactive

Assay: High Content Imaging Cell-Based qHTS for Inhibitors of the mTORC1 Signaling Pathway in MEF Cells (AID 2667);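 further: Tsc2-/- p53-/- MEFs stably re-expressing wild-type Tsc2 exposed 24 h; plate controls were DMSO wells for no effect and rapamycin control wells for full effect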
Conditions: series mostly up to 38.3 µM; activity change, negative = inhibition: at the top concentration
Method in brief: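 Read-out is the share of phospho-rpS6-positive cells per well, from Hoechst-normalized Alexa-488 Ser235/236 staining imaged on IN Cell. Cells: WT Tsc2-expressing Tsc2-/-, p53-/- MEFs exposed to compound for 24 hrs.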

Row | Structure (SMILES) | activity change, negative = inhibition
55 | C=CC(N)CCC(=O)O (stereo not drawn) | -100%
56 | O=C(O)c1cc(=O)c2c(Cl)cc(Cl)cc2[nH]1 | -100%
57 | c1ccc(-c2ccccn2)nc1 | -100%
58 | CN1CCC[C@H]1c1cccnc1 | -100%
59 | O=c1[nH]c2cc([N+](=O)[O-])c([N+](=O)[O-])cc2[nH]c1=O | -100%
60 | Cc1ccc(C(=O)O[C@H](C(=O)O)[C@@H](OC(=O)c2ccc(C)cc2)C(=O)O)cc1 (tested in a mixture with another compound) | -100%
61 | Brc1c(Br)c(Br)c2n[nH]nc2c1Br | -100%
62 | C[N+](C)(CCCCCC[N+](C)(C)CCCN1C(=O)c2cccc3cccc(c23)C1=O)CCCN1C(=O)c2cccc3cccc(c23)C1=O | -100%
63 | CC1(C)CCC=[N+]1[O-] | -100%
64 | NCCCCC(=O)O | -100%
65 | S=C(S)OC1CC2CC1C1CCCC21 (stereo not drawn) | -100%
66 | O=C(O)CC1CCCc2ccccc2C1O (stereo not drawn) | -100%
67 | O=C(O)CNC(=O)C(CS)Cc1ccccc1 (stereo not drawn) | -100%
68 | NCCCCCCCCCCN | -100%
69 | NCCSSCCN | -100%
70 | CN1C2CCC1CC(OC(=O)C(O)c1ccccc1)C2 (stereo not drawn) | -100%
71 | Cn1c(=O)c2[nH]c(-c3ccccc3)nc2n(C)c1=O | -100%
72 | CC1CN(S(=O)(=O)c2cccc3cnccc23)CCN1 (stereo not drawn) | -100%
73 | N=C(N)SCCc1ccc(CCSC(=N)N)cc1 | -100%
74 | O=C(O)[C@@H]1C[C@@H](C(=O)O)N1 | -100%
75 | CCCCCCCCCCCCCCCC(=O)NCC(COP(=O)([O-])OCC[N+](C)(C)C)OCC (stereo not drawn) | -100%
76 | CC(=O)N[C@H](C(=O)O)C(C)(C)SN=O | -100%
77 | NC(=O)C(=O)O | -100%
78 | O=C(O)c1cc(=O)c2ccccc2[nH]1 | -100%
79 | COc1cc(C(O)CO)ccc1OS(=O)(=O)O (stereo not drawn) | -100%
80 | CN(C)c1nc(N)c(C(=O)N=C(N)N)nc1Cl | -100%
81 | C[C@@H](CN1CCC(Cc2ccccc2)CC1)[C@@H](O)c1ccc(O)cc1 | -100%
82 | OCC1O[C@H](O)C(Cl)C(O)C1O (stereo partly drawn) | -100%
83 | CC(=O)SCC[N+](C)(C)C | -100%

From PubChem BioAssay (NCATS)
